D1 agonist = human D1 receptor agonism; P21728; HEK293 T-REx D1 cells, calcium flux, agonist mode; activation, % at 2 µM; 1% of 360,000 active; AID 504660; in the data active = activation above about 30%; also: 0% is about no effect
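Inducible HEK293 T-REx D1 cells, force-coupled to calcium signalling, were plated at 4000 cells/well with tetracycline and held overnight at 30 C. After no-wash calcium dye loading, compound-evoked calcium rise over 180 s flagged agonists.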
D1 PAM = enhances dopamine response at the human D1 receptor; P21728; HEK293 TREx D1 cells, calcium flux, dopamine EC20 potentiation; potentiation, % at 10 µM; 0.036% of 360,000 active; in the data active = potentiation above about 30%; also: 0% is about no effect
GALK inhibitor = galactokinase (human) inhibition | P51570 | Purified GALK, Kinase-Glo residual ATP luminescence | Potency, µM (titrated, usually from 57.5 µM), for inactives: at the top dose activity change, negative = inhibition, most hits filed as inhibitors | 0.007% of 270,000 active; also: potency is read from the fitted curve at half-maximal effect; % is scaled to controls: 0 for no effect and ±100 for the full control effect
Target sequence (P51570 whole entry, looked up): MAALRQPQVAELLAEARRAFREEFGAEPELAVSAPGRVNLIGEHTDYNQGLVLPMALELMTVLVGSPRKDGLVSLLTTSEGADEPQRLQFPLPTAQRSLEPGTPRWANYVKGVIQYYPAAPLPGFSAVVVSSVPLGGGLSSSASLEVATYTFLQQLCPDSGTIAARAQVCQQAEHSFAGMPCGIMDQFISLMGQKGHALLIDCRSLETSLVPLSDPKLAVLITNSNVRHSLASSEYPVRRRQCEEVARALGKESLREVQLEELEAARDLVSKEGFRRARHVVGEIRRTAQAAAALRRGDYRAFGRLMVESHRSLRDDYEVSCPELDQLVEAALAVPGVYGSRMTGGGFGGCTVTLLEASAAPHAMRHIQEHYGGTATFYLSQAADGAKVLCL
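Galactose (100 uM) and ATP (35 uM) were turned over by 5 nM GALK for 1 h at RT. Kinase-Glo Plus then converted the remaining ATP into a luminescent signal.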
USP2a block = USP2a (human) protease inhibition. O75604. USP2 core, Ub-CHOP2 coupled fluorogenic reporter, 485/531. Potency, µM (titrated, usually from 38.3 µM), for inactives: at the highest dose activity change, negative = inhibition, hits mostly inhibitors. 0.01% of 330,000 active;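 also: potency is read from the fitted curve at half-maximal effect; plate controls were DMSO wells for no effect and full inhibition by NEM control for full effect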
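Cell-free coupled assay: 10nM USP2 core preincubated 30min RT with compound in Tris-HCl pH 8.0/CaCl2/CHAPS buffer, then 25nM Ub-CHOP2 and 25nM reporter substrate; fluorescence (Ex 485/Em 531) read after 60min RT, normalized to NEM inhibition, concentration-response curves fitted.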
D1 antagonist = blocks dopamine activation of the human D1 receptor; activity change, negative = inhibition, % at 10 µM; HEK293 TREx D1 cells, calcium flux, dopamine EC80; stronger effect = lower value; 3.2% of 360,000 active; in the data active = activity change below about -30%; also: % is scaled to controls: 0 for no effect and ±100 for the full control effect
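Antagonism measured as reduced calcium response to an EC80 dopamine addition following 180 s compound pre-read; cells were inducible HEK293 Trex D1 plated overnight at 30 C, read kinetically at 1 cycle/sec.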
Eya2 phos inh = blocks the phosphatase activity of human Eya2; O00167; recombinant Eya2, OMFP fluorescence dephosphorylation (OMFP is methylfluorescein phosphate); Potency, µM (titrated, usually from 76.9 µM), without a hit: at the highest dose activity, negative = inhibition, hits mostly inhibitors; 0.006% of 330,000 active; AID 488837; also: potency is read from the fitted curve at half-maximal effect; % is scaled to controls: 0 for no effect and ±100 for the full control effect
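Eya2 (0.2 uM) preincubated 10 min at ambient with compound, then OMFP substrate added at 50 uM; 10 min reaction in 50 mM HEPES pH 7.5, 50 mM NaCl, 5 uM MgCl2, 0.05% BSA, 1 mM DTT. Fluorescence read at Ex 485/Em 525 nm.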
An asterisk follows results filed as active; ! = not confirmed by another sample. An excerpt weighted towards active compounds, which were near 3.9% of everything screened. Unless noted, calls follow the shape of the dose curve; as a rule, active = well fitted inhibition curve with a large enough effect; inconclusive = small, poorly fitted or top-dose-only effect, or effect the other way; inactive = flat fitted curve, though single readings scatter.

Results for CCC(C(=O)Nc1cc(OC)c(NC(=O)c2ccccc2)cc1OC)c1ccccc1 (stereo not drawn) ?
D1 agonist: 7.1; D1 PAM: -1.2; GALK inhibitor: -1.4%; USP2a block: 4.8%; D1 antagonist: -6.2; Eya2 phos inh: 0.9%

How did CCOC(=O)c1cccc(NC(=O)CC2C(=O)N(c3ccc(OC)cc3)C(=O)N2C2CCCC2)c1 (stereo not drawn) do in these assays?
D1 agonist: 7.0; D1 PAM: -3.5; D1 antagonist: -35.3*

Results for CCOc1ccc(-c2cc(C(=O)Oc3ccc(C#N)cc3)no2)cc1 ?
D1 agonist: 3.4; D1 PAM: 0.2; D1 antagonist: 14.0

What do the screens show for `C=CCc1cc(Cl)ccc1OC(=O)Nc1cccc(Cl)c1`?
D1 agonist: 13.9; D1 PAM: -3.0; GALK inhibitor: 0.2%; USP2a block: 0.8%; D1 antagonist: -55.2*; Eya2 phos inh: 3.6%

What do the screens show for `CCOC(=O)c1c(-c2ccccc2)c2cc(OC)ccc2n1CCCN(C)C`?
D1 agonist: 30.6*; D1 PAM: -6.3; GALK inhibitor: 2.7%; USP2a block: -12.5%; D1 antagonist: -3.1; Eya2 phos inh: -23.4%

What do the screens show for `COc1cccc(NS(=O)(=O)c2ccc(Br)s2)c1`?
D1 agonist: 19.3; D1 PAM: -3.5; GALK inhibitor: 1.3%; USP2a block: -1.5%; D1 antagonist: -34.8*; Eya2 phos inh: -2.8%

What do the screens show for `O=C(Oc1coc(CSc2ncccn2)cc1=O)c1ccco1`?
D1 agonist: 3.2; D1 PAM: -1.8; GALK inhibitor: -0.1%; USP2a block: 0.5%; D1 antagonist: -32.6*; Eya2 phos inh: 2.0%

How did O=C(Nc1ccc(Cl)c(C(F)(F)F)c1)c1nc2ccccc2nc1N1CCCCC1 do in these assays?
D1 agonist: 14.6; D1 PAM: -0.5; D1 antagonist: 13.0

How did COc1ccc(/C=C2/SC(c3ccc(C)cc3)=NC2=O)cc1OC do in these assays?
D1 agonist: 6.0; D1 PAM: 1.1; GALK inhibitor: 1.9%; USP2a block: 3.5%; D1 antagonist: -1.9; Eya2 phos inh: -3.7%

Results for O=C(NN=C1C2CC3CC1CC(Cl)(C3)C2)c1cccs1 ?
D1 agonist: 0.2; D1 PAM: -18.4; GALK inhibitor: -1.6%; USP2a block: -2.8%; D1 antagonist: -38.6*; Eya2 phos inh: -13.1%

How did CCC1CCCCN1C(=S)Nc1ccc(OC(F)F)cc1 (stereo not drawn) do in these assays?
D1 agonist: 18.7; D1 PAM: -0.4; GALK inhibitor: -0.4%; USP2a block: 3.1%; D1 antagonist: -43.2*; Eya2 phos inh: -4.7%

Results for O=C(Nc1ccc(Cl)c(S(=O)(=O)N2CCCCC2)c1)c1ccncc1 ?
D1 agonist: 7.6; D1 PAM: -2.7; USP2a block: -0.2%; D1 antagonist: -11.0; Eya2 phos inh: 28.9%

How did COc1ccc(C(=O)NCc2cc(C)nc3ccccc23)cc1 do in these assays?
D1 agonist: 20.0; D1 PAM: 3.0; GALK inhibitor: -0.2%; USP2a block: 3.1%; D1 antagonist: -3.9; Eya2 phos inh: 4.8%

Results for O=C(NCc1ccc(F)cc1)C(=O)Nc1ccc2nc3n(c(=O)c2c1)CCCCC3 ?
D1 agonist: 0.7; D1 PAM: -1.5; D1 antagonist: -13.1

How did N#CC1=C(Nc2ccccc2)SC=C(c2ccc(Cl)c(Cl)c2)N=C1N1CCOCC1 do in these assays?
D1 agonist: 1.5; D1 PAM: 3.8; GALK inhibitor: 2.2%; USP2a block: -4.3%; D1 antagonist: -59.7*; Eya2 phos inh: -2.5%
